# Compound activity: PubChem BioAssay, The Scripps Research Institute Molecular Screening Center
# FBW7 act: activators of human E3 ligase FBW7. actives 0.13% (n = 650,000). AlphaScreen FBW7–phospho-cyclin E peptide binding, activator screen. normalized activity (activation), % at 26.1 µM. Q969H0. AID 1259310; in the data active means normalized activity above about 1.9%;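 further: purified mutant Fbw7 with reduced substrate affinity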
# GPR151 activ: activates the human receptor GPR151 | PathHunter beta-arrestin GPR151 cells, luminescence | actives 1% (n = 650,000) | activation, % at 11.2 µM | Q8TDV0; in the data active means activation above about 4.9%;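 further: 0% = median of compound wells and 100% = cells with positive control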
# TEAD-YAP block: TEAD-YAP interaction inhibition. HEK-TIYL cells, TEAD-Gal4/YAP UAS-luciferase luminescence. inhibition, % at 9.12 µM. actives 1.4% (n = 640,000). AID 1259422; in the data active means inhibition above about 32%;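 further: 0% = median of test compound wells and 100% = reference inhibitor wells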
# MITF primary: inhibitors of human MITF | inhibition, % at 2.6 µM | O75030 | AlphaScreen MITF homodimerization, bead proximity signal | actives 0.91% (n = 650,000); in the data active means inhibition above about 50%;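 further: 0% = vehicle wells with protein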
# Target sequence (O75030 whole entry, looked up): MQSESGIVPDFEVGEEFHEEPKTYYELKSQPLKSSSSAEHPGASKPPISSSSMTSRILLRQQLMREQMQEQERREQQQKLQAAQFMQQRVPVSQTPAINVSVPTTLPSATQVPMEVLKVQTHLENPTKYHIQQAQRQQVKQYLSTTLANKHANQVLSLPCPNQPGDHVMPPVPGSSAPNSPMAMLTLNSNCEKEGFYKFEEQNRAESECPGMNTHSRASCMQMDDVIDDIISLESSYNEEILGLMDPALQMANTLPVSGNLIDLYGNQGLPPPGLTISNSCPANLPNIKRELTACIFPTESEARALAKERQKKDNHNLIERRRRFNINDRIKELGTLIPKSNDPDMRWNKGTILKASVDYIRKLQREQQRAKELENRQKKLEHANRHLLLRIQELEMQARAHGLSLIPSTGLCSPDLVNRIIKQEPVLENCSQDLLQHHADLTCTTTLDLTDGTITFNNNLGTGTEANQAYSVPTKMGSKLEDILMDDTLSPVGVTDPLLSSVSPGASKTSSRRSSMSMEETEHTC
# MITF inh conf: confirmation of human MITF inhibitors | AlphaScreen MITF homodimerization, biotin/His-MITF beads | shares compounds with MITF primary | actives 16% (n = 4,700) | inhibition, % at 2.6 µM | AID 1259372;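 active means inhibition above a cutoff derived from the DMSO control wells, cut at about 28% in these data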;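 further: 0% = MITF dimer wells with DMSO only; inhibitors lower the bead chemiluminescence by keeping MITF from dimerizing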
# AlphaScreen intf2: counter-screen: compounds optically interfering with AlphaScreen; actives 7.6% (n = 4,700); inhibition, % at 2.6 µM; shares compounds with MITF primary; LysRS AlphaScreen counterscreen, signal interference, triplicate;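 active means inhibition above a cutoff derived from the DMSO control wells, cut at about 30% in these data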
# Starred values were filed as active, the others as inactive; . = no result shown. Rows were chosen to be rich in hits. Some 3.5% of all compounds tested hit in one or more screens of this group.
SMILES,FBW7 act,GPR151 activ,TEAD-YAP block,MITF primary,MITF inh conf,AlphaScreen intf2
Cc1cc(C)c(S(=O)(=O)Nc2ccc(Br)cc2)c(C)c1,0,-1,-1,-10,.,.
c1ccc(-c2ccc(SCc3cccnc3)nn2)nc1,-2,-3,-29,85*,99*,100*
Cn1c(CNC(=O)c2ccccc2)nnc1SCC(=O)N1N=C(c2ccc(Br)cc2)CC1c1ccc(F)cc1 (configuration not stated),0,4,11,-4,.,.
CCN1C(=O)S/C(=C\c2ccc(Cl)cc2)C1=O,0,0,-10,8,.,.
COc1cccc(C(=O)N2CCN(Cc3cc(Br)ccc3OC)CC2)c1,0,0,-13,58*,12,14
Fc1ccc(OCCCN2CCNCC2)cc1,0,-1,1,37,.,.
Nc1nc(SCC(=O)NC2CCCCC2)[nH]c(=O)c1NC(=O)c1ccc(F)cc1,0,0,4,2,.,.
COCC(=O)NCc1ccc(Cl)cc1,0,0,0,0,.,.
O=C(c1ccccc1F)N1CCN(Cc2cccc(F)c2)CC1,0,1,-6,54*,-3,4
COc1ccc(CN(C)CCN(C)C)cc1C,0,-1,0,58*,3,16
CC(C)Oc1ccc(C(=O)c2ccc(NC3=NCCN3)cc2)cc1,.,1,.,3,.,.
C=CCN1C(=O)CC(C(=O)Nc2ccc(C(=O)OC)cc2)SC1=Nc1ccc(Cl)cc1 (configuration not stated),0,0,0,-16,.,.
O=S(=O)(c1ccccc1)N1CCN(C2CCCCCC2)CC1,0,1,-4,59*,-14,-2
CCN1CCN(C(C)C(=O)NC(c2ccccc2)c2ccccc2)CC1 (configuration not stated),0,0,-5,61*,11,14
O=C(CSCc1cccc(Cl)c1)NCc1ccccc1,0,1,-24,-14,.,.
COc1ccccc1CNC(=O)c1ccc(Br)cc1,0,-1,-16,-14,.,.
c1cncc(CN2CCN(Cc3cccnc3)CC2)c1,0,0,9,60*,3,-1
O=C1NC(c2ccc(F)cc2)C(C(=O)c2ccccc2)C(O)(C(F)(F)F)N1 (configuration not stated),0,0,-3,1,.,.
Cc1[nH]c(=O)[nH]c1C(=O)CCCCC(=O)OCC(=O)Nc1ccccc1C#N,-1,0,15,113*,99*,76*
COc1cc(Nc2nccc(NCCCN3CCCC3=O)n2)cc(OC)c1OC,0,-1,-8,-3,.,.
CCSc1ccc(-c2ccccn2)nn1,0,-3,-38,82*,76*,97*
CC(C)CCNCC(=O)Nc1ccccc1N1CCCCC1,0,1,-3,58*,7,18
c1ccc(C2CCC(N3CCN(Cc4cccnc4)CC3)CC2)cc1 (configuration not stated),0,-1,2,65*,-10,12
O=[N+]([O-])c1ccc2ncnc(N3CCN(Cc4ccccc4)CC3)c2c1,1,-1,9,16,.,.
CCn1c2ccccc2c2cc(CN3CCN(Cc4ccc(SC)cc4)CC3)ccc21,0,-1,12,63*,13,19
SMILES,FBW7 act,GPR151 activ,TEAD-YAP block,MITF primary,MITF inh conf,AlphaScreen intf2
COC(=O)c1cccc(NC(=O)COc2ccc(C(C)C)c(C)c2)c1,1,0,-7,17,.,.
CC(C)(C)c1ccccc1OCCCN1CCNCC1,0,-1,-15,60*,3,4
Cc1nnn(C23CC4CC(CC(CC(=O)Nc5ccc(F)cc5)(C4)C2)C3)n1,1,0,-8,75*,10,9
COc1ccc(OC)c(S(=O)(=O)N(C)CC(=O)Nc2ccccc2F)c1,0,-1,-1,51*,20,8
CSc1ccc(CN(C)CCc2ccccn2)cc1,0,1,6,68*,14,21
O=C(Cc1ccccc1)N1CCC(N2CCN(c3ccccc3)CC2)CC1,0,1,5,55*,-2,3
CSc1ccc(CN2CCN(C(=O)c3ccc(-c4ccccc4)cc3)CC2)cc1,0,0,7,1,.,.
COc1cc(NC(=O)c2nn3c(c2Cl)NC(c2cccs2)CC3C(F)(F)F)cc([N+](=O)[O-])c1 (configuration not stated),0,0,-4,74*,-5,-8
COC(=O)C1=C(C)NC2=C(C(=O)CCC2)C1c1ccncc1 (configuration not stated),0,1,6,0,.,.
CCc1ccc(CN2CCN(C3CCN(Cc4ccccc4)CC3)CC2)cc1,0,-1,6,55*,-9,0
Cc1ccc(NC(=O)CSc2nnc(NC(=O)COc3ccc(Cl)cc3)s2)cc1,0,0,1,11,.,.
CC(C)N(CCNC(=O)c1cccc(-c2ccccc2)n1)C(C)C,0,-1,3,15,.,.
Cc1c(Cl)ccc(OCCN2CCNCC2)c1C,0,0,-1,11,.,.
COc1ccccc1CN1CCN(S(=O)(=O)c2ccccc2)CC1,0,-1,-4,63*,1,9
CC(C)CO/N=C1\C[C@@H](O)[C@@H](O)[C@@H]2[C@@H]3C(=O)N(Cc4ccccc4)C(=O)[C@@H]3CC[C@H]12,0,0,.,8,.,.
CN1CCN(C(=O)C2CCCN(S(=O)(=O)N3CCCCC3)C2)CC1 (configuration not stated),0,-1,-7,65*,-2,0
Cc1sc2nc(C3CCCN(C(=O)c4ccco4)C3)[nH]c(=O)c2c1C (configuration not stated),0,-1,-31,12,.,.
O=c1[nH]c2ccc(Br)cc2[nH]c1=O,0,1,3,1,.,.
CC(C)N1CCN(C(=O)c2ccncc2)CC1,0,-1,1,78*,-3,0
CC1CC(C)CN(S(=O)(=O)c2ccc(C(=O)Nc3sc4c(c3C(N)=O)CCCCC4)cc2)C1 (configuration not stated),0,-1,5,71*,-5,-4
CS(=O)(=O)N(CC(=O)Nc1ccc(Cl)cc1)c1cc(C(F)(F)F)ccc1Cl,0,2,4,-7,.,.
O=C(c1ccc(N2CCC(NCc3cccc4ccccc34)CC2)cc1)N1CCCC(O)C1 (configuration not stated),0,-1,-8,-2,.,.
O=C(COc1ccccc1N1C(=O)c2ccccc2C1=O)c1ccc(F)cc1,0,2,-5,60*,2,6
CCOC(=O)c1c(NC(=O)CN2CCN(CC)CC2)sc(C)c1C,0,-1,5,86*,6,2
Brc1ccc(-c2c[n+]3c(n2-c2ccccc2)SCC3)cc1,0,-1,3,-11,.,.
O=C(c1cccc(F)c1)N1CCN(Cc2cccc(F)c2)CC1,0,-1,-6,57*,6,16
COc1ccc(C(CC(=O)NCc2ccccc2)NS(=O)(=O)c2ccc(F)cc2)cc1 (configuration not stated),0,1,1,6,.,.
Cc1ccc(-n2nc3ccc(N)cc3n2)cc1Cl,0,-1,-20,-5,.,.
CCN1CCN(CC(=O)c2ccco2)CC1,0,-1,-2,70*,15,16
Cc1cc(C)nc(SCC(=O)NC(C)(C)C)n1,0,0,-1,16,.,.
